“And” between values parts separate entries of the source, which are not always exact repeats. Identical values can stand only once. Records with an inconclusive call do not appear. Entries that show only a call come without a potency. Some structures have more than one record in an assay (separate samples or runs), and their calls can disagree. The source made the active and inactive calls. Unless noted, calls follow the shape of the dose curve; as a rule, active = well fitted curve in the direction sought with a large enough effect; inconclusive = small, poorly fitted or top-dose-only effect, or another doubt; inactive = no such curve, though single readings can be large; an effect the other way counts as inactive or inconclusive.
How the values were obtained:
[1] = qHTS assay for measurement of the activity of small molecule inhibitors on Zika virus induced Caspase-3 activity in human iPSC derived neural progenitor cells (hNPCs) (AID 1224857); also: nearly all actives have a fitted effect of over 65% in size
Outline: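 Zika virus (2 FFU/cell) infection of human iPSC-derived NPCs, 6 h, following 1 h compound preincubation. Read-out: Caspase-Glo 3/7 luminescence.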

[2] = qHTS assay for measurement of the activity of small molecule inhibitors on Zika virus induced Caspase-3 activity in human astrocytoma cells (AID 1224859)
Outline: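 Caspase activation in ZIKV-infected SNB-19 cells (2 FFU/cell, 6 h) measured by Caspase-Glo 3/7 luminescence after 30 min RT; compound pre-incubated 1 h; normalised to uninfected and infected controls.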

[3] = biological target: Atrial natriuretic peptide receptor 1 (Homo sapiens) (UniProt P16066); experiment: Natriuretic polypeptide receptor (hNpr1) antagonism - Pilot screen (AID 1347049; calls by dose curve;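 also: HEK293 cells with hNpr1 and GloSensor cGMP luciferase stimulated by 0.1 nM hNppA; agonist-evoked cGMP luminescence read 20 min after hNppA addition; series mostly up to about 58 µM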)
Chain of Atrial natriuretic peptide receptor 1 (Homo sapiens) (P16066 whole entry, looked up): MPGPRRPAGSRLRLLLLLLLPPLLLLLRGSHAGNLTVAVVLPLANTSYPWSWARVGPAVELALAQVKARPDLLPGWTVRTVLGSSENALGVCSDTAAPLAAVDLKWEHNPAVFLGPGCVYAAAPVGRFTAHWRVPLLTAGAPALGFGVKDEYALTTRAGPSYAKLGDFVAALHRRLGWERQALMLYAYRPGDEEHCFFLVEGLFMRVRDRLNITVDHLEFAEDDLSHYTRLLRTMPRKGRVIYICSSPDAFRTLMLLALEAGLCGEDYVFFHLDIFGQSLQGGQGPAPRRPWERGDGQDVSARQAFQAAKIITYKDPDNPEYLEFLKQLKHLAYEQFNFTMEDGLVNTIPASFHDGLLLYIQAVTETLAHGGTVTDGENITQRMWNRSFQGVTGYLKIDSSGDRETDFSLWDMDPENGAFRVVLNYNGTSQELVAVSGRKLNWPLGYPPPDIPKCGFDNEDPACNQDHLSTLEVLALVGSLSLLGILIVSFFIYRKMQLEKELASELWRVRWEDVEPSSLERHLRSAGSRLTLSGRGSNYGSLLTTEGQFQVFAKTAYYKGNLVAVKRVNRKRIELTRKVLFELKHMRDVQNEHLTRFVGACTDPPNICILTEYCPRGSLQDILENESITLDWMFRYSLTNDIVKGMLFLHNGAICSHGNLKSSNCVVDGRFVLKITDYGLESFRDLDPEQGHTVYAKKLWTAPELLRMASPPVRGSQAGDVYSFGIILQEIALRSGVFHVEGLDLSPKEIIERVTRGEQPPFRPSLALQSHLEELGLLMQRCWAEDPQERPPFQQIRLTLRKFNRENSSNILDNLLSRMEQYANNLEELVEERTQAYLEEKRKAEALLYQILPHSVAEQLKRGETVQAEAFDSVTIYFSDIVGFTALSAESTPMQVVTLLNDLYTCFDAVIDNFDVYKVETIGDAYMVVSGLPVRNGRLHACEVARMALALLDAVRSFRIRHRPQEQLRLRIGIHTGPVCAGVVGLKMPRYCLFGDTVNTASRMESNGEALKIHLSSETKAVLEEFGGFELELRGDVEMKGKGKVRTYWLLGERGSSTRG
Outline: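 Cells expressing receptor plus cGMP biosensor are seeded and incubated overnight at 37C, then loaded with GloSensor reagent (2% final) at room temperature for 2 h. Library compounds go on for 30 min. A pre-read precedes agonist (hNppA, 0.1 nM final) and a 20-min readout.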

[4] = qHTS assay to identify small molecule inhibitors of chordoma cells - UCH-1 (AID 1259355); also: nearly all actives have a fitted effect of over 55% in size; also: potency is read from the fitted curve at half-maximal effect; series mostly up to about 46 µM
Outline: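 A 48hr growth-inhibition format: each drug tested at 15 concentrations together with added auranofin, camptothecin, doxorubicin, rubitecan and topotecan, with cell viability quantified as CellTiter-Glo luminescence.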

[5] = qHTS assay to identify small molecule inhibitors of chordoma cells - UCH-2 (AID 1259356); also: potency is read from the fitted curve at half-maximal effect
[6] = P-glycoprotein substrates identified in KB-8-5-11 adenocarcinoma cell line, qHTS therapeutic library screen (AID 1346987); also: nearly all actives have a fitted effect of over 65% in size; also: potency is read from the fitted curve at half-maximal effect
Outline: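 Compounds are pinned in dose-response onto KB-8-5-11 cells (500 cells/well, colchicine-free medium) and left 72 h at 37 degree C. CellTiter-Glo luminescence then yields AC50 values.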

| SMILES | Potency [1] | outcome [2] | Potency [3] | Potency [4] | Potency [5] | Potency [6] |
| --- | --- | --- | --- | --- | --- | --- |
| CC(C)=CCOc1c2occc2cc2ccc(=O)oc12 | inactive | inactive | inactive |  |  |  |
| CC[C@@H](CO)NC(=O)[C@@H]1C=C2c3cccc4[nH]cc(c34)C[C@H]2N(C)C1 | inactive | inactive | inactive | inactive | inactive |  |
| Oc1cccc2cccnc12 | inactive | inactive |  | inactive | inactive | inactive |
| CCN(CC)C(=O)N[C@@H]1C=C2c3cccc4[nH]cc(c34)C[C@@H]2N(C)C1 | inactive | inactive |  | inactive | inactive |  |
| COc1ccc(Cc2nccc3cc(OC)c(OC)cc23)cc1OC | inactive | inactive |  | inactive | inactive | 880 nM (active) and inactive |
| NCC(O)c1ccc(O)cc1 (configuration not stated) | inactive | inactive | inactive | inactive | inactive |  |
| CC(C)(C)NCC(O)c1cc(Cl)c(N)c(Cl)c1 (configuration not stated) | inactive | inactive |  | inactive | inactive | inactive |
| NCCc1cc(O)c(O)cc1O | inactive | inactive |  | inactive | inactive |  |
| CCCN1CCC[C@@H]2Cc3[nH]ncc3C[C@H]21 | inactive | inactive | inactive |  | inactive | inactive |
| Cc1ncc(CNC(=O)N(CCCl)N=O)c(N)n1 | inactive | inactive | inactive | inactive | inactive | inactive |
| CCCN1CCC[C@@H]2Cc3nc(N)ncc3C[C@H]21 | inactive | inactive | inactive | inactive | inactive |  |
| C[C@H]1O[C@@H](O[C@H]2[C@@H](O)C[C@H](O[C@H]3[C@@H](O)C[C@H](O[C@H]4CC[C@@]5(C)[C@H](CC[C@@H]6[C@@H]5CC[C@]5(C)[C@@H](C7=CC(=O)OC7)CC[C@]65O)C4)O[C@@H]3C)O[C@@H]2C)C[C@H](O)[C@@H]1O | inactive | inactive |  | 112 nM (active) | 46.1 nM (active) | 65.1 nM (active) and 76.9 nM (active) |

— PubChem BioAssay (NCATS)
